Experimental findings from publication PMC10812921, “Transcriptional Coactivator BOB1 (OBF1, OCA-B) Modulates the Specificity of DNA Recognition by the POU-Domain Factors OCT1 and OCT2 in a Monomeric Configuration” are described below.

One assay concerns the target POU1 (OCT1 POU domain) (human, UniProt P14859 260-458). Nature of the assay: EMSA-SELEX-seq; no BOB1; 20 mM Tris-HCl pH 7.6, 140 mM NaCl, 10% glycerol, 0.5 mM EDTA, 0.05% Triton X-100, 0.1 mg/mL BSA, 0.1 mg/mL poly(dI-dC), 5 mM DTT, room temperature, 20 min; high values mean tight binding. The settings on record: protein: recombinant; dsDNA, one strand shown. The gist of the method: (§1)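 With or without 28 ng coactivator protein, 30 ng of tagged POU-domain protein was combined with 300 ng of a PCR-amplified double-stranded random 35-nt library in 20 μL Tris–HCl pH 7.6 binding buffer for 20 min at RT. The protein came from E. coli BL21 and had been purified under denaturing conditions and renatured. Four rounds of cutting complex bands from native 6% PAGE, elution and PCR amplification preceded Illumina sequencing. The binding preference figure is the percentage of sequenced 8-mers matching a motif pattern.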
(In general: In EMSA bound probe runs differently from free probe, usually more slowly.)

The target of a further assay is T1, POU2 (OCT2 POU domain) (human, UniProt P09086 175-386).
T1 sequence: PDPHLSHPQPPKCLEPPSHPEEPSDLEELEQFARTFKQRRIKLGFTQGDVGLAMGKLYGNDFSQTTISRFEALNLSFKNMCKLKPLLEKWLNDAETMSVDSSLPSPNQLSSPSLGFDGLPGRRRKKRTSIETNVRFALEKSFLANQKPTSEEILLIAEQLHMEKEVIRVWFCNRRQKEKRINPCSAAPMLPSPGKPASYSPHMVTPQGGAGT
Described as above. The settings on record: protein: recombinant; dsDNA, one strand shown. The gist of the method: as §1

Assay [1] concerns the target POU1 (OCT1 POU domain);BOB1 (OBF1, OCA-B) (human;human, UniProt P14859;Q16633 260-458;1-256, |). Nature of the assay: EMSA-SELEX-seq; with BOB1 (ternary complex band); 20 mM Tris-HCl pH 7.6, 140 mM NaCl, 10% glycerol, 0.5 mM EDTA, 0.05% Triton X-100, 0.1 mg/mL BSA, 0.1 mg/mL poly(dI-dC), 5 mM DTT, room temperature, 20 min; high values mean tight binding. The settings on record: protein: recombinant;recombinant; copies: 1;1; dsDNA, one strand shown. The gist of the method:
as §1

For assay [2], the target named is T2, POU2 (OCT2 POU domain);BOB1 (OBF1, OCA-B) (human;human, UniProt P09086;Q16633 175-386;1-256, |).
T2 sequence 1: T1 sequence
T2 sequence 2: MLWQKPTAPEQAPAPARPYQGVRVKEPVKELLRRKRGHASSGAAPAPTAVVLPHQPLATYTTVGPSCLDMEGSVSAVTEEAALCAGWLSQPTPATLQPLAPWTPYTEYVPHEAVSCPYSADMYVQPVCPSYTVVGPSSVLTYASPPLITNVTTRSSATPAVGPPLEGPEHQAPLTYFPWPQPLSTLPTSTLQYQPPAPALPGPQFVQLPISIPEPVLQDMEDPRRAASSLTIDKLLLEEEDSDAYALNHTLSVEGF
The description is as above. Particulars: protein: recombinant;recombinant; copies: 1;1; dsDNA, one strand shown. The gist of the method:
as §1

POU1 (OCT1 POU domain), sequence (P14859 260-458): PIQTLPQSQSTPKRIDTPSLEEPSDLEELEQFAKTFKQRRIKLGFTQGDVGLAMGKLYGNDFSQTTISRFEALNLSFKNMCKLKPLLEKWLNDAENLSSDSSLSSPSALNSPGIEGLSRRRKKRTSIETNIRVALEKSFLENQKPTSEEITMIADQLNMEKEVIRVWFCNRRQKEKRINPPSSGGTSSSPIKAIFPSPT

As to ATCCTAAG, the binding signal is 0.0324 % of ANNNNAAN 8-mers with POU1 (OCT1 POU domain), 0.0299 % of ANNNNAAN 8-mers in the assay with POU2 (OCT2 POU domain), 0.0312 % of ANNNNAAN 8-mers in assay [1] and 0.0405 % of ANNNNAAN 8-mers in assay [2].

For ACCCCAAA, the binding signal with POU1 (OCT1 POU domain) is 0.0198 % of ANNNNAAN 8-mers; with POU2 (OCT2 POU domain) it was 0.0104 % of ANNNNAAN 8-mers; in assay [1], 0.0109 % of ANNNNAAN 8-mers; in assay [2] it was 0.0124 % of ANNNNAAN 8-mers.

For the sequence AGGCAAAG, the binding signal with POU1 (OCT1 POU domain) was 0.146 % of ANNNNAAN 8-mers; with POU2 (OCT2 POU domain) it was 0.0783 % of ANNNNAAN 8-mers; in assay [1], 0.258 % of ANNNNAAN 8-mers; in assay [2] it was 0.13 % of ANNNNAAN 8-mers.

For AATGCAAC, the binding signal with POU1 (OCT1 POU domain) is 0.0435 % of ANNNNAAN 8-mers; with POU2 (OCT2 POU domain), 0.0409 % of ANNNNAAN 8-mers; in assay [1], 0.046 % of ANNNNAAN 8-mers; in assay [2], 0.0413 % of ANNNNAAN 8-mers.

With ATCGAAAA, the binding signal was 0.0511 % of ANNNNAAN 8-mers in the assay with POU1 (OCT1 POU domain), 0.0564 % of ANNNNAAN 8-mers with POU2 (OCT2 POU domain), 0.0441 % of ANNNNAAN 8-mers in assay [1] and 0.0454 % of ANNNNAAN 8-mers in assay [2].

In the case of ACGTTAAT, the binding signal with POU1 (OCT1 POU domain) was 0.112 % of ANNNNAAN 8-mers; in the assay with POU2 (OCT2 POU domain), 0.163 % of ANNNNAAN 8-mers; in assay [1], 0.073 % of ANNNNAAN 8-mers; in assay [2] it was 0.102 % of ANNNNAAN 8-mers.

On to ACTGAAAG, for which the binding signal is 0.0172 % of ANNNNAAN 8-mers in the assay with POU1 (OCT1 POU domain), 0.0196 % of ANNNNAAN 8-mers with POU2 (OCT2 POU domain), 0.0273 % of ANNNNAAN 8-mers in assay [1] and 0.0231 % of ANNNNAAN 8-mers in assay [2].

In the case of AGTGCAAG, the binding signal with POU1 (OCT1 POU domain) was 0.0187 % of ANNNNAAN 8-mers; with POU2 (OCT2 POU domain), 0.0311 % of ANNNNAAN 8-mers; in assay [1], 0.0238 % of ANNNNAAN 8-mers; in assay [2] it was 0.0264 % of ANNNNAAN 8-mers.

As for AATCGAAC, the binding signal was 0.0366 % of ANNNNAAN 8-mers in the assay with POU1 (OCT1 POU domain), 0.0334 % of ANNNNAAN 8-mers with POU2 (OCT2 POU domain), 0.0347 % of ANNNNAAN 8-mers in assay [1] and 0.0512 % of ANNNNAAN 8-mers in assay [2].

Consider AAGTAAAG, for which the binding signal in the assay with POU1 (OCT1 POU domain) was 0.0545 % of ANNNNAAN 8-mers; with POU2 (OCT2 POU domain) it was 0.0541 % of ANNNNAAN 8-mers; in assay [1] it was 0.0687 % of ANNNNAAN 8-mers; in assay [2], 0.0545 % of ANNNNAAN 8-mers.

For AGATAAAT, the binding signal in the assay with POU1 (OCT1 POU domain) was 0.0892 % of ANNNNAAN 8-mers; with POU2 (OCT2 POU domain), 0.0886 % of ANNNNAAN 8-mers; in assay [1] it was 0.0617 % of ANNNNAAN 8-mers; in assay [2], 0.0627 % of ANNNNAAN 8-mers.

With AGGCGAAG, the binding signal with POU1 (OCT1 POU domain) was 0.024 % of ANNNNAAN 8-mers; with POU2 (OCT2 POU domain), 0.0305 % of ANNNNAAN 8-mers; in assay [1], 0.0242 % of ANNNNAAN 8-mers; in assay [2], 0.0297 % of ANNNNAAN 8-mers.

As to AATTAAAT, the binding signal with POU1 (OCT1 POU domain) is 0.333 % of ANNNNAAN 8-mers; with POU2 (OCT2 POU domain), 0.39 % of ANNNNAAN 8-mers; in assay [1], 0.19 % of ANNNNAAN 8-mers; in assay [2] it was 0.173 % of ANNNNAAN 8-mers.

ACTACAAC: the binding signal in the assay with POU1 (OCT1 POU domain) is 0.0122 % of ANNNNAAN 8-mers; with POU2 (OCT2 POU domain), 0.0196 % of ANNNNAAN 8-mers; in assay [1], 0.0164 % of ANNNNAAN 8-mers; in assay [2], 0.0173 % of ANNNNAAN 8-mers.

For the sequence ATCGAAAC, the binding signal was 0.0275 % of ANNNNAAN 8-mers with POU1 (OCT1 POU domain), 0.0236 % of ANNNNAAN 8-mers in the assay with POU2 (OCT2 POU domain), 0.0316 % of ANNNNAAN 8-mers in assay [1] and 0.0215 % of ANNNNAAN 8-mers in assay [2].

As for ATCACAAT, the binding signal is 0.045 % of ANNNNAAN 8-mers in the assay with POU1 (OCT1 POU domain), 0.0518 % of ANNNNAAN 8-mers in the assay with POU2 (OCT2 POU domain), 0.039 % of ANNNNAAN 8-mers in assay [1] and 0.0487 % of ANNNNAAN 8-mers in assay [2].

For the sequence ACCCAAAG, the binding signal with POU1 (OCT1 POU domain) was 0.0198 % of ANNNNAAN 8-mers; with POU2 (OCT2 POU domain), 0.0184 % of ANNNNAAN 8-mers; in assay [1] it was 0.0203 % of ANNNNAAN 8-mers; in assay [2] it was 0.0206 % of ANNNNAAN 8-mers.

Regarding ACTTTAAA, the binding signal in the assay with POU1 (OCT1 POU domain) is 0.0713 % of ANNNNAAN 8-mers; with POU2 (OCT2 POU domain), 0.0817 % of ANNNNAAN 8-mers; in assay [1], 0.0652 % of ANNNNAAN 8-mers; in assay [2] it was 0.0495 % of ANNNNAAN 8-mers.

For the sequence ATTGTAAC, the binding signal in the assay with POU1 (OCT1 POU domain) was 0.0362 % of ANNNNAAN 8-mers; with POU2 (OCT2 POU domain), 0.0374 % of ANNNNAAN 8-mers; in assay [1], 0.0336 % of ANNNNAAN 8-mers; in assay [2] it was 0.0371 % of ANNNNAAN 8-mers.

With ATAGTAAG, the binding signal in the assay with POU1 (OCT1 POU domain) is 0.0633 % of ANNNNAAN 8-mers; with POU2 (OCT2 POU domain) it was 0.0806 % of ANNNNAAN 8-mers; in assay [1], 0.0656 % of ANNNNAAN 8-mers; in assay [2] it was 0.0619 % of ANNNNAAN 8-mers.

Take AAGAAAAC: the binding signal in the assay with POU1 (OCT1 POU domain) was 0.0473 % of ANNNNAAN 8-mers; with POU2 (OCT2 POU domain) it was 0.0345 % of ANNNNAAN 8-mers; in assay [1], 0.0644 % of ANNNNAAN 8-mers; in assay [2], 0.0355 % of ANNNNAAN 8-mers.

Turning to ACGATAAC, the binding signal with POU1 (OCT1 POU domain) is 0.0252 % of ANNNNAAN 8-mers; in the assay with POU2 (OCT2 POU domain), 0.0293 % of ANNNNAAN 8-mers; in assay [1] it was 0.0191 % of ANNNNAAN 8-mers; in assay [2], 0.0264 % of ANNNNAAN 8-mers.

In the case of ACTCTAAC, the binding signal in the assay with POU1 (OCT1 POU domain) is 0.013 % of ANNNNAAN 8-mers; in the assay with POU2 (OCT2 POU domain) it was 0.015 % of ANNNNAAN 8-mers; in assay [1], 0.0187 % of ANNNNAAN 8-mers; in assay [2], 0.0182 % of ANNNNAAN 8-mers.
